Experimental data: PubChem BioAssay AID493201 (National Center for Advancing Translational Sciences (NCATS), 2011)
Records with an inconclusive call do not appear. Activity calls are given as the source filed them. Calls come from the whole dose curve; as a rule, active = well fitted activation curve with a large enough effect; inconclusive = small, poorly fitted or top-dose-only effect; inactive = no such curve, though single readings can be large or run the other way.

assay: qHTS Assay for Identifying a Potential Treatment of Ataxia-Telangiectasia: Secondary assay (no NCS) hit validation; settings: A-T patient fibroblasts, AlphaLISA, no DNA damage added, 90 min; series mostly up to 76.9 µM; activation: at the top concentration;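 note: phosphorylated KAP1 signal as a proxy for ATM-like kinase activity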; for activation: 0% is about no effect
How it was run: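 Without NCS-induced DNA breaks, ATM-like activity scored as phospho-KAP1 AlphaLISA signal (pKAP1/total KAP1 bead pair) in ATM-null F2112 fibroblasts; compound series up to 76.7 uM final, 37C incubation, lysates read on AlphaScreen protocol.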
Potency is the fitted concentration of half-maximal effect.

| Compound | activation | Potency |
| --- | --- | --- |
| CCC(C)NC(=O)c1cn(CCOC)c(=O)c2c1c1ccccc1n2C (stereo not given) | 2.54% (inactive) | – |
| COc1cc(CCC(=O)OCC(=O)N2CCc3ccccc32)cc(OC)c1OC | -4.35% (inactive) | – |
| CCOC(=O)CN(C(=O)CSc1nnc(COc2ccc(OC)cc2)n1CC)c1ccccc1 | 5.38% (inactive) | – |
| O=C1NC(NS(=O)(=O)c2ccc(Cl)cc2)(C(F)(F)F)C(=O)N1CCc1ccccc1 (stereo not given) | -1.74% (inactive) | – |
| CCOC(=O)CNS(=O)(=O)Cc1ccccc1 | 0% (inactive) | – |
| CC(C)c1ccc(C(C(=O)NC2CCCCC2)N(C(=O)c2ccccn2)c2cccnc2)cc1 (stereo not given) | 2.15% (inactive) | – |
| CCOC(=O)N1CCN(c2nc(N(c3ccccc3)c3ccccc3)nc(-n3ccnc3)n2)CC1 | 27% (inactive) | – |
| CSc1nc2ccccc2nc1N(C)S(=O)(=O)c1ccc(C)cc1 | – | 36.8 µM (active) |
| O=C(c1ccc(F)cc1)c1ccc(N2CCCCC2)cc1 | -6.96% (inactive) | – |
| O=C(N/N=C/c1ccncc1)c1ccc(COc2cccc3cccnc23)cc1 | 9.57% (inactive) | – |
| CCc1oc(C(=O)OC)cc1CSC(=N)N | 16.9% (inactive) | – |
| O=[N+]([O-])c1ccc(F)cc1F | – | 32.8 µM (active) |
| CC(C)c1ccc(-c2cc(C(=O)N3CCOCC3)c3cc(Br)ccc3n2)cc1 | -6.09% (inactive) | – |
| COc1ccc(C2(C)CC(C)(C)Nc3ccccc32)cc1 (stereo not given) | -1.08% (inactive) | – |
| COc1ccccc1-n1c(SCC(N)=O)nc2sc3c(c2c1=O)CCC3 | -2.61% (inactive) | – |
| S=c1[nH]nc(COc2ccccc2)n1/N=C/c1ccccc1Cl | -19.5% (inactive) | – |
| C=CCN1C(=O)/C(=C/C(=O)OC)S/C1=N\NC(=O)c1ccccc1 | 3.39% (inactive) | – |
| O=C(O)CCC(=O)NN1C(=O)c2ccccc2NC1c1ccco1 (stereo not given) | 4.35% (inactive) | – |

| Compound | activation | Potency |
| --- | --- | --- |
| CCCc1nn(C)c(C(=O)Nc2ccc(C(C)(C)C)cc2)c1Cl | 11.9% (inactive) | – |
| COc1cc(/C=C2\SC(=S)N(C(C(=O)O)c3ccccc3)C2=O)ccc1O (stereo not given) | 3.23% (inactive) | – |
| O=C(NCc1ccccc1)c1cccnc1Sc1ccccc1 | 0.87% (inactive) | – |
| CC(C)CNS(=O)(=O)c1cc(C(=O)O)c(Cl)cc1Cl | 10.4% (inactive) | – |
| CC(=O)NNC(=O)CN1C(=O)/C(=C/c2ccccc2)SC1=S | 4.35% (inactive) | – |
| Cc1ccc(C)c(-n2c(SCC(=O)NC(C(=O)O)C(C)C)nnc2-c2cccc(Cl)c2)c1 (stereo not given) | – | 46.3 µM (active) |
| O=C(NCCCN1CCOCC1)c1ccc2c(c1)N(Cc1cccc(F)c1)C(=O)c1ccccc1S2 | 18.3% (inactive) | – |
| COc1cccc(CN(C)CC(=O)NCc2ccc(F)cc2)c1OC | -5.38% (inactive) | – |
| O=C(C(c1ccccc1)c1ccccc1)N1CC[C@@]2(O)CCCC[C@H]2C1 | 11.9% (inactive) | – |
| COC(=O)Cn1ccc2cc(S(=O)(=O)N3CCCCC3)ccc21 | 0% (inactive) | – |
| CCN(CC)S(=O)(=O)c1ccc(Cl)c(NC(=O)CCCCl)c1 | -1.74% (inactive) | – |
| COC(=O)c1ccc2[nH]c3cccc(/C(=C/c4ccccc4)c4ccccc4)c3c2c1 | -4.3% (inactive) | – |
| O=C1/C(=C/c2ccc(N3CCOCC3)o2)SC(=Nc2ccccc2)N1CCc1c[nH]c2ccccc12 | 17.2% (inactive) | – |
| CCCCCCCCCn1ccc(=N)cc1 | 22% (inactive) | – |
| O=C(Nc1ccc([N+](=O)[O-])cc1)c1cc2ccccc2nc1Cl | 14% (inactive) | – |
| CCN(c1ccccc1)S(=O)(=O)c1ccc(Cl)c(C(=O)N(CC2CCCO2)C2CCS(=O)(=O)C2)c1 (stereo not given) | – | 14.6 µM (active) |
| Cc1nn(-c2ccccc2)c2nc(C(Cl)(Cl)Cl)[nH]c(=O)c12 | -15.1% (inactive) | – |
